Measurements as given in PubChem BioAssay.
Activity calls are given as the source filed them.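 How the source made its calls, unless noted: active means fluorescence slope higher than the sample average by over 3 SD (cut at about -0.22 in these data, passing the limit was not always enough); inactive means the rest.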

Experiments:
[1] = inhibitors of TNFa-induced NFkB p65 translocation, primary screen, imaging, HUVEC, MLSMR starter and 10KST1 sets (AID 438;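 active means inhibition above 20% together with a positive visual image hit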;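 further: compound added about 3h40 before a 20 min TNFalpha stimulation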;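 on inhibition: signal is the nuclear over cytoplasmic p65 intensity ratio per well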); details: HUVEC TNFa-induced p65 nuclear translocation; cell count: measured here: nuclei count (cytotoxicity indicator), at 2.08 µM; inhibition: at 2 µM, stronger effect = higher value, 0% TNFa-plus-vehicle, 100% no-TNFa wells
[2] = inhibitors of E-selectin induction by TNFa, primary screen, imaging, HUVEC, immunofluorescence, MLSMR starter and 10KST1 sets (AID 487;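 active means visually confirmed hit in the image check and inhibition above 20%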;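 on inhibition: signal is fraction of cell area covered by stained E-selectin grains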;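 on nuclei count: 100% = median nuclei count of all wells on the same plate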); details: HUVEC TNFalpha-induced E-selectin immunofluorescence imaging, at 2 µM; inhibition: stronger effect = higher value; nuclei count: measured here: cell number, toxicity
[3] = DUSP6 inhibitors restoring Erk phosphorylation by chemical complementation, primary imaging in DUSP6-transfected HeLa (AID 609;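 active means compounds giving at least 50% inhibition in the cell-based MKP-3 phosphatase rescue imaging test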;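 on inhibition: phospho-Erk level distribution per well compared with pooled transfected vehicle control wells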); details: HeLa MKP-3 transfected, phospho-Erk imaging KS statistic, at 10 µM, cells stimulated with TPA for 15 min
[4] = target: Dual specificity protein phosphatase 6 (Homo sapiens) (UniProt Q16828); experiment: as above; details: HeLa MKP-3 transfected, phospho-Erk imaging KS statistic; at 10 µM; stronger effect = higher value; cells stimulated with TPA for 15 min
[5] = target: Voltage-gated potassium channel subunit beta-2 (Rattus norvegicus) (UniProt P62483); experiment: KvBeta enzyme negative modulators, primary screen, biochemical, NADPH fluorescence (AID 622); details: recombinant KvBeta, 4-cyanobenzaldehyde reduction, at 10 µM, stronger effect = higher value;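 further: slope of raw intensity against log time taken from 70 to 1610 s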
[6] = target: Voltage-gated potassium channel subunit beta-2 (Rattus norvegicus) (UniProt P62483); experiment: KvBeta positive modulators, primary screen, biochemical, NADPH fluorescence (AID 623;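 active means NADPH fluorescence slope more negative than the mean of all samples by about 3 SD, 99.7% confidence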;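 further: fluorescence intensity change per second fitted from 20 to 320 s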); details: Recombinant KvBeta, NADPH fluorescence decrease slope, 10 min; at 10 µM; stronger effect = lower value
[7] = target: Alpha-2C adrenergic receptor (Homo sapiens) (UniProt P18825); experiment: modulators of alpha2C/GIRK thallium flux, primary screen, cell-based, HEK293 alpha2C/GIRK1/2 (AID 624;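 active means fluorescence slope after compound addition differing from the mean of all screened samples at 99.7% confidence, in either direction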;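 further: slope of fluorescence ratio to pre-addition baseline per second over 15 to 24 s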); details: thallium flux BTC fluorescence, at 10 µM, actives lie on both sides
[8] = inhibitors of Chlamydomonas gravitaxis, primary screen, whole organism, Chlamydomonas reinhardtii, WT vs cilia-less mutant, absorbance, 96-well (AID 463189;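 active means inhibition at or above 50% relative to wild type and mutant plate controls; inactive means inhibition below 50%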;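 further: 0% = wild type cc124 cells in DMSO and 100% = ciliumless bld1 mutant cells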); details: OD600 absorbance, 2 days, at 10 µM, stronger effect = higher value
[9] = measured here: cell density z-score
[10] = measured here: nuclear c-Myc green intensity z-score
[11] = measured here: nuclear pErk red intensity z-score, stronger effect = higher value

Voltage-gated potassium channel subunit beta-2 (Rattus norvegicus), sequence (P62483 whole entry, looked up): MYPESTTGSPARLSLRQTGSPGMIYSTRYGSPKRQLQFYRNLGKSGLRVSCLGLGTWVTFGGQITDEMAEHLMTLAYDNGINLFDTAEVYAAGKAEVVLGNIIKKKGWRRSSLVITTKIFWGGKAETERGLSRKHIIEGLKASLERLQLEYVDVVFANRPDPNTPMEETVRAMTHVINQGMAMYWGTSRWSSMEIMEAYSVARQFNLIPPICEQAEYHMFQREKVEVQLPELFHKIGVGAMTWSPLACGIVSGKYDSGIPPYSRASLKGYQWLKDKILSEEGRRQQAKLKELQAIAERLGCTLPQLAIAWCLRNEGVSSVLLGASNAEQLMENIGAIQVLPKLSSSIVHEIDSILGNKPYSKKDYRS
Dual specificity protein phosphatase 6 (Homo sapiens), sequence (Q16828 whole entry, looked up): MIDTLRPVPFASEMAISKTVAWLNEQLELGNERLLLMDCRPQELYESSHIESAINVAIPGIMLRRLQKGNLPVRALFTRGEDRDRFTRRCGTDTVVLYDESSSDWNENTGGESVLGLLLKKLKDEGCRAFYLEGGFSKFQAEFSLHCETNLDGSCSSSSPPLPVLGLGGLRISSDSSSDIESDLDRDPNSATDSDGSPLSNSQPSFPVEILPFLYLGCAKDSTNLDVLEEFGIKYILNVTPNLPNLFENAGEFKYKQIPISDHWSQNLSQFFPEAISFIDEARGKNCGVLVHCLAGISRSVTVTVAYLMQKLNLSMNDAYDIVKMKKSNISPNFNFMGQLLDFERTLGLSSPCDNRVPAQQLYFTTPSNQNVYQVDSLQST
Alpha-2C adrenergic receptor (Homo sapiens), sequence (P18825 whole entry, looked up): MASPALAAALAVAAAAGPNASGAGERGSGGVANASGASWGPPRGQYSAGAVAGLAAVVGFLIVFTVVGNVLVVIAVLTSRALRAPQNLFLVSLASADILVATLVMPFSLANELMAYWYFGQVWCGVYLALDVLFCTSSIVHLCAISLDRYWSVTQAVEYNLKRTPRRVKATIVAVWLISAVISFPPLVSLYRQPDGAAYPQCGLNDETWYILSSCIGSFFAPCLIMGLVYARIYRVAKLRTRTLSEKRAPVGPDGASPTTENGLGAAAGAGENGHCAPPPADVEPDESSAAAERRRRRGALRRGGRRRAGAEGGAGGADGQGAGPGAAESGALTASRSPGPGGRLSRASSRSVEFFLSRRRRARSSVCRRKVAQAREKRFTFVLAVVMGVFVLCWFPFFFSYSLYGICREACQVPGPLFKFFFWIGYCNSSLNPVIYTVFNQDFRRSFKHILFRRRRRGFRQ

SMILES	cell count [1]	inhibition [1]	inhibition [2]	nuclei count [2] [%]	z-score [3, 9]	z-score [3, 10]	z-score [3, 11]	inhibition [4]	fluorescence slope [5]	NADPH fluorescence slope [6]	slope [7]	inhibition [8]
Cc1ccccc1N1C(=O)C2ON(c3ccccc3)C(c3ccncc3)C2C1=O (stereo not drawn)	337	-2.8% (inactive)	-88.7% (inactive)	156	-1.56	-0.511	0.414	-12.3% (inactive)	-0.445 (inactive)	-0.000127 (inactive)	0.00538 (inactive)	-10.6% (inactive)
N#Cc1nc(-c2ccccc2Cl)oc1N1CCCCC1	419	6.4% (inactive)	-134% (inactive)	150	1.98	-2.24	-0.968	20.2% (inactive)	-0.535 (inactive)	-6.6e-05 (inactive)	0.00507 (inactive)	35.9% (inactive)
COc1cc(C2C(C(=O)c3cccs3)=C(O)C(=O)N2c2cc(C)on2)ccc1O (stereo not drawn)	340	4.6% (inactive)	-93.3% (inactive)	155	0.402	-0.247	-0.385	-10.5% (inactive)	-0.43 (inactive)	-0.000162 (inactive)	0.00517 (inactive)	-10.7% (inactive)
CC(C)Cc1nc2n[nH]c(N)c2c2c1CCC2	325	-3.7% (inactive)	-87.6% (inactive)	149	0.414	-0.778	-0.647	-1.75% (inactive)	-0.43 (inactive)	-8.3e-05 (inactive)	0.0075 (inactive)	8.43% (inactive)
Cc1ccc(N2C(=O)C3ON(c4ccccc4)C(c4ccncc4)C3C2=O)c(C)c1 (stereo not drawn)	326	-7.9% (inactive)	-152% (inactive)	164	0.138	-0.827	-0.00414	-12.3% (inactive)	-0.437 (inactive)	-0.000117 (inactive)	0.00457 (inactive)	0.697% (inactive)
CC(C)Cn1nc(NC(=O)C(C)(C)C)c2cc3ccccc3nc21	366	1.4% (inactive)	-86.4% (inactive)	160	-0.914	-0.417	1.07	-5.26% (inactive)	-0.371 (inactive)	-0.000242 (inactive)	0.00396 (inactive)	-27.1% (inactive)
CCCc1cc(=O)oc2c(CN3CCCC3)c(O)c(Cl)cc12	371	-2.3% (inactive)	-95.9% (inactive)	144	0.942	-0.732	0.231	22.8% (inactive)	-0.172 (inactive)	-2.5e-06 (inactive)	0.00449 (inactive)	-0.278% (inactive)
Oc1ccccc1-c1nc(NCc2ccco2)c2ccccc2n1	332	1.4% (inactive)	-50.6% (inactive)	151	-1.1	2.11	-0.675	-7.01% (inactive)	-0.396 (inactive)	-0.000126 (inactive)	0.00698 (inactive)	-8.43% (inactive)
CCOC(=O)c1cc2c(=O)n3ccccc3nc2n(Cc2ccccc2Cl)c1=N	339	0.5% (inactive)	-3.3% (inactive)	161	-0.704	0.973	1.09	-1.75% (inactive)	-0.39 (inactive)	-0.000121 (inactive)	0.00529 (inactive)	12.4% (inactive)
CC1(C)CC(=O)C2=C(C1)Oc1nc3ccccc3cc1C2C(C#N)C#N (stereo not drawn)	373	-3.7% (inactive)	-108% (inactive)	134	-0.147	-0.642	-1.04	-12.3% (inactive)	-0.414 (inactive)	-0.000128 (inactive)	0.00783 (inactive)	26.7% (inactive)
C=CCNc1nc(-c2cccc(OC)c2O)nc2ccccc12	347	5.6% (inactive)	-92.9% (inactive)	101	-0.736	0.355	1.19	7.01% (inactive)	-0.415 (inactive)	-0.000104 (inactive)	0.00503 (inactive)	1.52% (inactive)
CCCCc1cc(=O)oc2c(CN(C)C)c(O)c(Cl)cc12	409	-5.1% (inactive)	-156% (inactive)	164	-0.211	-0.0215	0.835	-5.26% (inactive)	-0.163 (inactive)	2.2e-05 (inactive)	0.0046 (inactive)	0.735% (inactive)
c1ccc(-c2nc(NCC3CCCO3)c3ccccc3n2)nc1 (stereo not drawn)	365	0% (inactive)	-106% (inactive)	173	1.77	-0.891	-0.309	-1.75% (inactive)	-0.436 (inactive)	-0.000131 (inactive)	0.00509 (inactive)	24.6% (inactive)
Cc1ccc(N2C(=O)C3ON(c4ccccc4)C(c4ccncc4)C3C2=O)cc1 (stereo not drawn)	381	1.9% (inactive)	-70.5% (inactive)	142	-0.368	-0.198	0.0354	-8.76% (inactive)	-0.416 (inactive)	-0.000456 (active)	0.0052 (inactive)	12.5% (inactive)
